In PubChem BioAssay (NCATS):
Where “and” joins values, the source holds several entries; their conditions need not be identical. Equal entries are not always repeated. Results filed as inconclusive are left out. More than one record can exist for a structure, and the calls need not agree. Unmarked numbers belong to inactive results. Calls of active or inactive are those of the source. The call rests on the fitted dose curve; in most records, active means well fitted inhibition curve with a large enough effect; inconclusive means small, poorly fitted or top-dose-only effect; inactive means no such curve, though single readings can be large or run the other way.

Experiment: Primary qHTS for inhibitors of nuclear receptor binding SET domain protein 2 (NSD2) in an RCH-ACV wild type WT cells (2C) (AID 1645877); further: nearly all actives have a fitted effect of over 70% in size
Conditions: RCH-ACV (leukaemia line) NSD2 WT (2C) viability, CellTiter-Glo, 72 h; series mostly up to 44.9 µM; activity change, negative = cell killing: at the top concentration
Text: Assay Provider: Jonathan D. Licht, MD
University of Florida College of Medicine, Gainesville, FL
Mutations in epigenetic regulators are common in relapsed pediatric acute lymphoblastic leukemia (ALL). Here, we uncovered the mechanism underlying the relapse of ALL driven by an activating mutation of the NSD2 histone methyltransferase (p.E1099K). […] Correction of this mutation restored glucocorticoid sensitivity. The transcriptional response to glucocorticoids was blocked in NSD2 mutant cells due to depressed glucocorticoid receptor (GR) levels and the failure of glucocorticoids to autoactivate GR expression. […] Pre-treatment of NSD2 p.E1099K cell lines and PDX samples with PRC2 inhibitors reversed glucocorticoid resistance in vitro and in vivo.
High-throughput drug screening of isogenic RCH-ACV cell lines was performed at the National Center for Advancing Translational Science (NCATS), National Institutes of Health as previously described (1). Briefly, isogenic RCH-ACV NSD2 p.E1099K mutant (9B) and WT cells (2C) were plated at 500 cells/well in a 1536-well plate with a 72-hour incubation with compounds prior to addition of CellTiter-Glo to assess cell viability. NCATS libraries screened include: NPC, MIPE 5.0, Kinase and NPACT. To determine compound activity in the qHTS assay, the concentration-response data for each sample was plotted and modeled by a four-parameter logistic fit yielding IC50 and efficacy (maximal response) values. The area under the curve (AUC) of the dose-response curve ensures both efficacy (magnitude of cell killing) and potency (concentration that elicits cell killing) are accounted for in the analysis of activity.
1. Tobie D Lee, Olivia W Lee, Kyle R Brimacombe, Lu Chen, Rajarshi Guha, Sabrina Lusvarghi, Bethilehem G Tebase, Carleen Klumpp-Thomas, Robert W Robey, Suresh V Ambudkar, Min Shen, Michael M Gottesman, Matthew D Hall. A High-Throughput Screen of a Library of Therapeutics Identifies Cytotoxic Substrates of P-glycoprotein. Mol Pharmacol. 2019, Nov;96(5):629-640.
On the % scale 0 is the no-effect control and ±100 the full control effect.

Row | SMILES | Potency | activity change, negative = cell killing | outcome
1 | Cc1n[nH]c(C)c1Cc1sc2c(c1C(=O)N1C[C@H](O)CO1)c(=O)n(C)c(=O)n2CC(C)C | inactive |  | 
2 | CN[C@@H](C)C(=O)N[C@H]1CCCC[C@H]2CC[C@@H](C(=O)N[C@@H](c3ccccc3)c3cn(CCCCc4ccc(CCCCn5cc([C@@H](NC(=O)[C@@H]6CC[C@@H]7CCCC[C@H](NC(=O)[C@H](C)NC)C(=O)N76)c6ccccc6)nn5)cc4)nn3)N2C1=O |  | -17% | 
3 | CC[C@H](Nc1ncnc2nc[nH]c12)c1nc2cccc(F)c2c(=O)n1-c1ccccc1 | 231 nM (active) and 1.18 µM (active) | -1.09% [at 9.23 µM] | 
4 | Cc1cc([C@@H](C)Nc2ccccc2C(=O)O)c2nc(N3CCOCC3)cc(=O)n2c1 | 2.51 µM (active) and 1.66 µM (active) |  | 
5 | Nc1nc2ccc(OC(F)(F)F)cc2s1 | 20.9 µM (active) |  | 
6 | Cc1csc(NC(=O)c2sc3nc4c(c(C(F)(F)F)c3c2N)CCC4)n1 |  | 6.11% | 
7 | CCCn1c(=O)c2[nH]c(C34CC5CC3C[C@@H](C5)C4)nc2n(CCC)c1=O |  | -4.09% | 
8 | CCc1ccc(CCOc2ccc(CC3SC(=O)NC3=O)cc2)nc1 (stereo not given) | inactive |  | 
9 | Cc1ccc(-n2nc(C(C)(C)C)cc2NC(=O)Nc2ccc(OCCN3CCOCC3)c3ccccc23)cc1 | 21.1 µM (active) |  | 
10 | Cn1cnc2c(F)c(Nc3ccc(Br)cc3Cl)c(C(=O)NOCCO)cc21 |  | -29.6% | 
11 | O=C1CCc2cc(OCCCCc3nnnn3C3CCCCC3)ccc2N1 | 21.1 µM (active) |  | 
12 | COc1ccccc1-c1cccc(-c2c(O)c3cc(C#N)c(Cl)cc3[nH]c2=O)c1 |  | 0.0378% | 
13 | Cc1oncc1C(=O)Nc1ccc(C(F)(F)F)cc1 | 10.6 µM (active) and 14.8 µM (active) |  | 
14 | c1ccc(-c2nn3c(c2-c2ccnc4cc(OCCN5CCOCC5)ccc24)CCC3)nc1 | 16.6 µM (active) |  | 
15 | O=NN(CCCl)C(=O)NCCCl |  | -3.95% | 
16 | Oc1cccc(-c2nc(N3CCOCC3)c3oc4ncccc4c3n2)c1 | 0.166 µM (active) |  | 
17 | NCCCC(N)(C(=O)O)C(F)F (stereo not given) | inactive |  | 
18 | O=c1[nH]c(-c2ccc(C(F)(F)F)cc2)nc2c1CSCC2 | inactive |  | 
19 | NC[C@H](O)c1ccc(O)c(O)c1 |  | -9.32% | 
20 | CC[C@@H](C)[C@H](NC(=O)[C@H](CC1CCCCC1)NC(=O)c1ccno1)C(=O)N1CCC2(CCc3ccccc32)CC1 |  | -4.81% | 

Row | SMILES | Potency | activity change, negative = cell killing | outcome
21 | CCN(c1ccccc1)c1cc(NC)[n+](C)c(C)n1 |  | -6.47% | 
22 | Cc1[nH]c(=O)c(C#N)cc1-c1ccc2nccn2c1 |  | -3.48% | 
23 | Cc1ccc(NC(=O)c2cccc(C(C)(C)C#N)c2)cc1Nc1ccc2ncn(C)c(=O)c2c1 | 13.2 µM (active) |  | 
24 | O=C(NOC[C@H](O)CO)c1ccc(F)c(F)c1Nc1ccc(I)cc1F |  | -29.6% | 
25 | CCCCCCCc1ccc(CCc2cccc(O)c2C(=O)O)cc1 |  | -13.5% | 
26 | c1ccc([C@H]2CN3CCSC3=N2)cc1 |  | 7.04% | 
27 | O=C(C1CC1)N1CC[C@@H](Cn2c(-c3ccc(-c4ccc5occc5c4)cc3)nc3cnccc32)C1 | 16.6 µM (active) |  | 
28 | Cc1cnc(NC(=O)C2=C(O)c3ccccc3S(=O)(=O)N2C)s1 | inactive |  | 
29 | CC(C)(C)NCC(O)c1ccc(O)c(CO)c1 (stereo not given) | inactive |  | 
30 | Cc1cn[nH]c1 | inactive |  | 
31 | CNC(=O)c1ccc(N2C(=S)N(c3ccc(C#N)c(C(F)(F)F)c3)C(=O)C2(C)C)cc1F |  | -9.73% | 
32 | O=C1CCCC2=C1C(c1[nH]ncc1Cl)N=C(Nc1nc3ccccc3o1)N2 (stereo not given) |  | -13.8% | 
33 | CCCc1nc2c(C)cc(-c3nc4ccccc4n3C)cc2n1Cc1ccc(-c2ccccc2C(=O)O)cc1 | inactive |  | 
34 | CC(=O)Oc1ccccc1C(=O)O | inactive |  | 
35 | OC(CN1CCC(Cc2ccc(F)cc2)CC1)c1ccc(Cl)cc1 (stereo not given) |  | -16% | 
36 | CN(C)c1ccc(Nc2nc(N)n(C(=O)c3c(F)cccc3F)n2)cc1 | 0.833 µM (active) |  | 
37 | COc1cccc2cc(-c3nc(C4CCC(C(=O)O)CC4)n4ncnc(N)c34)[nH]c12 (stereo not given) | 4.68 µM (active) and 820 nM (active) |  | 
38 | CC(C)NCC(O)COc1ccc(COCCOC(C)C)cc1 (stereo not given) |  | -7.65% | 
39 | Nc1ccc(S(=O)(=O)Nc2ccnn2-c2ccccc2)cc1 |  |  | inactive [at 17.3 µM]
